Source: PubChem BioAssay (NCI)
Compounds without any hit were thinned out: in the full panel of roughly 83,000, 20% have a hit.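 In brief: 96-well plates, 48 h treatment, single concentration, percent growth endpoint.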 Unmarked numbers belong to inactive results. The source made the active and inactive calls.

These molecules were tested on HCT-15 colon (assay: NCI-60 one-dose screen, 48 h (100 = growth as untreated, 0 = no growth, -100 = all killed)). Conditions: 10 µM unless noted.
Protocol: Growth inhibition of the HCT-15 human tumor cell line is measured as a screen for anti-cancer activity. Cells are grown in 96 well plates and exposed to the test compound for 48 hours. Compounds are tested at a single concentration, which is 10^-5 M for most compounds. The reported endpoint is percent growth (GI% or GIPRCNT), where numbers from 0 - 100% represent growth inhibition, and numbers from -100% - 0 represent cell death. For example, a value of 40 represents 60% growth inhibition. A value of 0 means no net growth occurred over the course of the experiment. A value of -40 indicates 40% of cells at the beginning of the experiment died by the end of the experiment. A value of -100 means all cells are dead at the end of the experiment.
NCI-60 Human Tumor Cell Lines Screen was performed using the standard one-dose NCI protocol, which is described in more detail at https://dtp.cancer.gov/discovery_development/nci-60/default.htm.
Compounds with GIPRCNT values below 10 were considered active. Activity score was based on GIPRCNT using the following formula: […]
Score is 0 for GIPRCNT values of 100 or above, 50 for GIPRCNT values of 0, and 100 for GIPRCNT values of -100.

| Compound | growth |
| --- | --- |
| COc1cc2c(cc1OCCCCCn1c3ccccc3c3ccccc31)N=C[C@@H]1CCCN1C2=O | -74.3% (active) |
| Cc1ccc(Nc2nnc(-c3ccc(Cl)cc3)o2)c(C)c1 | 44.7% |
| Cc1ccc(C(=O)C2=Cc3cc4ccccc4n3Cc3cnnn32)cc1 | 107% |
| COc1cc(/C=C/c2cc(/C=C/c3ccc(O)c(OC)c3)n(C(N)=O)n2)ccc1O | 4.33% (active) |
| COc1cc(-c2nn(-c3cccc(NC(=O)c4cccc(C(F)(F)F)c4)c3)cc2-c2ccncc2)ccc1Cl | 12.8% |
| NC(N)=N/N=C/c1ccc(-c2ccc(-c3cc(Cl)cc(Cl)c3)s2)cc1 | -74.5% (active) |
| COc1c2occc2c(OC)c2c(=O)c(-c3cc(-c4ccc(F)cc4)c(C#N)c(N)n3)c(C)oc12 | 31.4% |
| S=C(S)NCCc1c[nH]c2ccccc12 | 97.2% |
| Fc1ccc(CNCCNc2ncnc3c2cnn3-c2ccccc2)cc1 | 92.4% |
| CCN(CC)CCOc1ccc(/C(=C(/C)c2ccccc2)c2ccc(OC(C)=O)cc2)cc1 | 80.2% |
| COc1ccc(-c2ccc(C)n2-c2ccc(-c3nc4ccccc4s3)cc2)cc1 | 96.5% |
| Cc1ccc(-c2csc(NC(=O)CCCCl)n2)cc1 | 95.1% |
| COc1cc(C(=O)/C=C/c2ccc3nc(-c4cc(F)cc(F)c4)sc3c2)cc(OC)c1OC | 99.5% |
| COc1ccc(C(=O)N2NC(=O)/C(=C/c3cn(-c4ccccc4)nc3-c3ccccc3)N=C2c2ccccc2)cc1 | 98.2% |
| COc1ccc(C(=O)N2NC(=O)/C(=C/c3ccc(F)cc3)N=C2c2ccccc2)cc1 | 73% |
| Cc1ccc(-c2cc3nc(-c4ccccc4)nc(C(Cl)Cl)n3n2)cc1 | -30.4% (active) |
| COc1ccc(-c2nc(/C=N/Nc3cc(C)nc4ccc(Br)cc34)c(C)o2)cc1 | -87.4% (active) |
| COc1ccc(/C=C(\C#N)c2cc(OC)c3c(c2)OCO3)cc1 | 15.7% |
| COc1ccc(-c2[nH]nc(N)c2-c2cc(OC)c3c(c2)OCO3)cc1 | 46% |
| COc1ccc(CCNC2=CC(=O)CCC2)cc1OC | 108% |

| Compound | growth |
| --- | --- |
| COc1ccc(C(=O)c2cc(OC)c(OC)c(OC)c2OC)cc1O | 30.2% |
| COc1ccc(C2C=C(c3ccc(Cl)cc3)N=C3SC=C(C)N32)c(Br)c1 (stereo not given) | 25.4% |
| O=C1NN(C(=O)c2ccc(Cl)cc2)C(c2ccccc2)=N/C1=C\c1cn(-c2ccccc2)nc1-c1ccccc1 | 92.6% |
| CCN(CC)CCOC(=O)C(c1ccccc1)(c1ccccc1)C(C)C | 95.9% |
| Cc1ccc(S(=O)(=O)c2nc(-c3ccccc3)oc2S(C)(=O)=O)cc1 | -14.2% (active) |
| COc1cc(-c2nc(-c3nc4ccc(Cl)cc4[nH]3)cc3c2[nH]c2ccccc23)cc(OC)c1OC | 72.8% |
| Oc1ccccc1/C=N/NC(=S)NC1CC2C=CC1C2 (stereo not given) | 35.5% |
| COc1cccc(/C=C2\Oc3cc(OCCCN4CCCC4)ccc3C2=O)c1OC | 76.2% |
| O=S(=O)(NCCNc1nccc(-c2c(-c3ccc(F)cc3)nc3sccn23)n1)c1ccc(F)cc1 | 59% |
| C=C1CCC2C(C)(CO)C(O)CCC2(C)C1C/C=C1/C(=O)OCC1O/C=C/c1ccccc1 (stereo not given) | 57.8% |
| CCCCC(CC)OC(=O)C(Br)CC (stereo not given) | 105% |
| S=c1[nH]nc(-c2cc3ccc2CCc2ccc(cc2)CC3)n1-c1ccccc1 | 89.7% |
| Cc1ccc(-c2cc3nc(C(Cl)Cl)nc(-c4ccccc4C)n3n2)cc1 | 33.2% |
| C=C1CCC2C(C)(CO)C(O)CCC2(C)C1C/C=C1/C(=O)OCC1Oc1ccccc1C (stereo not given) | 55.9% |
| Cc1ccc2nc(-c3cc4c([nH]c5ccccc54)c(-c4ccc(F)c(F)c4)n3)[nH]c2c1 | 32.7% |
| Cc1cc(N/N=C/c2nc(-c3ccc(Br)cc3)oc2C)c2cc(Cl)ccc2n1 | 37.9% |
| Cc1ccc(Cc2c(C=O)nc(N)[nH]c2=O)c2ccccc12 | 101% |
| CCCCCc1cc[n+](CC(=O)c2ccc([N+](=O)[O-])cc2)cc1 | 94.4% |
| O=C(O)C1CCCCN1c1nc(Cl)nc(Cl)n1 (stereo not given) | 102% |
| Clc1cc2c(nn1)Nc1ccccc1S2 | 101% |
